Compound activity from PubChem BioAssay.
Shown are actives, neighbours in structure and some others; about 12% of the full set was active somewhere.
G9a inh: inhibitors of human histone lysine methyltransferase G9a | AID 504332 | 350,000 tested, 8.8% active | Potency, µM (top dose mostly 102 µM), for the others: at the top dose activity, negative = inhibition, actives largely listed as inhibitors | G9a H3K9 monomethylation, AlphaScreen, 2 h | Q96KQ7; also: % is scaled to controls: 0 for no effect and ±100 for the full control effect; nearly all actives have a fitted effect of over 75% in size
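Using a bead-based AlphaScreen, monomethylated H3K9 product from 2 h room-temperature reactions (G9a 20 nM, peptide 500 nM, SAM 20 uM) was detected with 0.5 ug/mL rabbit anti-H3K9me1 antibody.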
JMJD2A Tudor: inhibitors of human JMJD2A Tudor domain; O75164; AlphaScreen JMJD2A-Tudor / H3K4me3 peptide binding; Potency, µM (series often up to 114 µM), without a hit: at the highest dose activity change, negative = inhibition, hits mostly inhibitors; 390,000 tested, 4.4% active; also: % is scaled to controls: 0 for no effect and ±100 for the full control effect; nearly all actives have a fitted effect of over 50% in size
PLK1 PBD block: inhibitors of human PLK1 polo-box domain binding; P53350; Plk1 PBD binding of FITC phosphopeptide, fluorescence polarization; Potency, µM, for the others: max response, negative = inhibition, hits mostly inhibitors; 360,000 tested, 2.8% active; AID 720504; also: series mostly up to about 57 µM; % is scaled to controls: 0 for no effect and ±100 for the full control effect; nearly all actives have a fitted effect of over 65% in size
Target sequence (P53350 whole entry, looked up, the tested form may be a part): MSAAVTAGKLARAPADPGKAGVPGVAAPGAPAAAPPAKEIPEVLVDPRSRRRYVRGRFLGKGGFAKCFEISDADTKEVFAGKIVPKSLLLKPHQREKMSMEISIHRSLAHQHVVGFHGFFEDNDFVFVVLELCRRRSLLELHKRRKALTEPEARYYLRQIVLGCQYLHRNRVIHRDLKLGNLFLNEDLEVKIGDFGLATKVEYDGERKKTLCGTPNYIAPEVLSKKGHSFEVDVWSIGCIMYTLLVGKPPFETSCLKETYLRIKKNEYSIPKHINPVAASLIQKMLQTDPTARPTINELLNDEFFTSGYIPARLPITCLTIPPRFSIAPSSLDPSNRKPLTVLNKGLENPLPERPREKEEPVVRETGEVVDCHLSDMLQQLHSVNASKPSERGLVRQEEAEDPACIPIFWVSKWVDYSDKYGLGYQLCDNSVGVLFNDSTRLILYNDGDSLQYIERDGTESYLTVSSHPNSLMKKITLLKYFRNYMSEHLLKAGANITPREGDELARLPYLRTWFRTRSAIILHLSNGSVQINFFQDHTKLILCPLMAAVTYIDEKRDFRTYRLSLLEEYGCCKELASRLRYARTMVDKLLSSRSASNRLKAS
Sfp PPTase inh: Sfp phosphopantetheinyl transferase inhibition; Q9F4F7; Biochemical Sfp PPTase activity, qHTS; Potency, µM, without a hit: largest response in the series, negative = inhibition, actives largely listed as inhibitors; 310,000 tested, 3.5% active;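 also: the enzyme is Sfp with the accession as filed and its product quenches rhodamine fluorescence; 0% = enzyme reaction without inhibitor and -100% = no enzyme wells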
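Fluorescence-quenching assay with 15 nM Sfp, 5 uM rhodamine-CoA and 12.5 uM BHQ-2-labelled ybbR peptide in pH 7.6 Hepes/MgCl2 buffer. Enzyme was pre-incubated with compound for 15 min at room temperature. Rate was taken from the 30-min fluorescence change (525/598 nm).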
HP1b binding inh: HP1-beta chromodomain-methylated histone interaction inhibition; P83916; AlphaScreen HP1-beta / biotin-H3K9me3 peptide binding; Potency, µM (highest dose often 114 µM), without a hit: at the highest dose activity change, negative = inhibition, actives largely listed as inhibitors; 390,000 tested, 0.56% active; also: nearly all actives have a fitted effect of over 70% in size
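Compound inhibition of the preformed complex between 50 nM HP1-beta and 50 nM biotinylated H3K9me3 peptide was read by AlphaScreen. Buffer was PBS pH 7.4 with 0.01% Tween-20. Incubations ran 30 min at room temperature, with 10 ug/mL donor/acceptor beads.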
BAZ2B inh: BAZ2B (human) inhibition; 360,000 tested, 4.4% active; AID 504333; AlphaScreen BAZ2B-H3K14Ac peptide displacement; Potency, µM (doses to about 114 µM), for inactives: top-dose activity change, negative = inhibition, most hits filed as inhibitors; also: % is scaled to controls: 0 for no effect and ±100 for the full control effect; nearly all actives have a fitted effect of over 60% in size
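AlphaScreen displacement: compounds (up to 110uM) incubated 30 min at room temperature with a preformed 50 nM BAZ2B/50 nM biotinylated H3K14Ac peptide complex in PBS pH 7.4 with Tween-20. Donor and acceptor beads at 10 ug/mL final added, 20 min light-protected before reading.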
* = called active by the depositor; [ ] = remark or other dose. Calls follow the shape of the dose curve; as a rule, active = well fitted curve in the direction sought with a large enough effect; inconclusive = small, poorly fitted or top-dose-only effect, or another doubt; inactive = no such curve, though single readings can be large; an effect the other way counts as inactive or inconclusive. Potency is read from the fitted curve at half-maximal effect.

Screening CCOCCCNCC(=O)Nc1ccccc1N1CCOCC1 returned G9a inh 11µM*, JMJD2A Tudor 4µM*, PLK1 PBD block -5%, Sfp PPTase inh -25%, HP1b binding inh inconclusive and BAZ2B inh 35µM*.
`O=C(CCc1c[nH]c2ccccc12)Nc1ncccc1O` gave G9a inh inconclusive, JMJD2A Tudor -36%, PLK1 PBD block -3%, Sfp PPTase inh 22%, HP1b binding inh 28% and BAZ2B inh 56µM*.
For CN(Cc1ccco1)C(=O)c1c[nH]c2ccc(S(=O)(=O)Nc3ccc4c(c3)OCCO4)cc2c1=O the results were G9a inh 89µM*, JMJD2A Tudor -26%, PLK1 PBD block -4%, Sfp PPTase inh -13%, HP1b binding inh -26% and BAZ2B inh inconclusive.
O=C(NC1CC1)c1cccc(NC(=O)c2cn3ccccc3n2)c1 was read as G9a inh 10%[2.33 µM], JMJD2A Tudor 40µM*, PLK1 PBD block -11%, HP1b binding inh -5% and BAZ2B inh 4%.
Screening O=C(NC1CCCCCC1)C1CCCN(c2ncccn2)C1 (stereo unspecified) returned G9a inh -23%, JMJD2A Tudor -11%, PLK1 PBD block -10%, Sfp PPTase inh 14%, HP1b binding inh 28% and BAZ2B inh inconclusive.
`COc1ccccc1OCC(=O)Nc1cc2c(cc1C(=O)O)OCCCO2` gave G9a inh 7.9µM*, JMJD2A Tudor 79µM*, PLK1 PBD block -28%, Sfp PPTase inh 79µM*, HP1b binding inh 48% and BAZ2B inh -20%.
Cc1ccc(C2=NOC(=O)/C2=C\c2ccc(C)o2)cc1 was read as JMJD2A Tudor 35µM*, PLK1 PBD block 0.75µM*, Sfp PPTase inh 40µM*, HP1b binding inh 28µM* and BAZ2B inh 11µM*.
`COc1ccc(CN2CCN(S(=O)(=O)c3ccc(C)cc3)CC2)cc1OC` gave JMJD2A Tudor 50µM*, PLK1 PBD block -7% and HP1b binding inh inconclusive.
Screening CCN(c1ccccc1)S(=O)(=O)c1cc2c3c(c1)C(C)C(=O)N3CCC2 (stereo unspecified) returned G9a inh 23%, JMJD2A Tudor -4%, PLK1 PBD block -2%, Sfp PPTase inh 7%, HP1b binding inh 32% and BAZ2B inh -1%.
For COc1cc(OC)c(Nc2c3c(nc4nc(-c5cccs5)nn24)CCCC3)cc1Cl the results were G9a inh 1%[59 µM], JMJD2A Tudor -6%, HP1b binding inh 30%[57 µM] and BAZ2B inh 2%.
Screening COc1ccccc1CN(C)S(=O)(=O)c1cccs1 returned G9a inh 15%, JMJD2A Tudor 31%, PLK1 PBD block 7%, Sfp PPTase inh 9%, HP1b binding inh 89% and BAZ2B inh 12%.
`C=C(C)C1CC=C(CN2CC(C)OC(C)C2)CC1` (stereo unspecified) gave G9a inh 7.9µM*, JMJD2A Tudor 4µM*, PLK1 PBD block 0%, Sfp PPTase inh inconclusive, HP1b binding inh inconclusive and BAZ2B inh inconclusive.
CCN(C(=O)CSc1nncn1-c1ccccc1)c1c(N)n(Cc2ccccc2)c(=O)[nH]c1=O was read as G9a inh inconclusive, JMJD2A Tudor -9%, PLK1 PBD block -7%, Sfp PPTase inh 9%, HP1b binding inh 13% and BAZ2B inh -2%.
Cn1c(SCc2cccc(F)c2)nc2c([nH]c3ccccc32)c1=O was read as G9a inh 17%[59 µM], JMJD2A Tudor -8%, HP1b binding inh 8%[57 µM] and BAZ2B inh -2%.
Screening CC(C)N(Cc1cc2ccccc2[nH]c1=O)C(=O)c1ccco1 returned G9a inh 50µM*, JMJD2A Tudor -9%, PLK1 PBD block -4%, Sfp PPTase inh 50µM*, HP1b binding inh 20% and BAZ2B inh -9%.
Screening CC(=O)Nc1sc(C)c(C)c1C(=O)OC(C)C returned G9a inh -8%[59 µM], JMJD2A Tudor inconclusive, PLK1 PBD block 27µM*, Sfp PPTase inh 0%, HP1b binding inh inconclusive and BAZ2B inh -24%.
For CCS(=O)(=O)N1CCC(C(=O)NCCC(C)C)CC1 the results were G9a inh 12%[59 µM], JMJD2A Tudor -19%, HP1b binding inh 5% and BAZ2B inh 1%.
COCCN1C(=O)C(=O)/C(=C(/O)c2cccc(OC)c2)C1c1ccc(C)o1 (stereo unspecified) was read as G9a inh 18%[12.7 µM], JMJD2A Tudor inconclusive, PLK1 PBD block -17%, Sfp PPTase inh inconclusive, HP1b binding inh 43% and BAZ2B inh -30%.
`Cc1ccc(-n2c(C)cc(/C=c3/sc4nc5ccccc5n4c3=O)c2C)cc1` gave G9a inh inconclusive, JMJD2A Tudor inconclusive, PLK1 PBD block -1%, Sfp PPTase inh -5%, HP1b binding inh 44% and BAZ2B inh 1%.
For C=CCSC1=C(C#N)C(c2ccccc2OCC)C(C#N)C(=O)N1 (stereo unspecified) the results were G9a inh 45µM*, JMJD2A Tudor -31%, PLK1 PBD block 27µM*, Sfp PPTase inh 35µM*, HP1b binding inh -13% and BAZ2B inh -12%.
CCOC(=O)C1CCCN(S(=O)(=O)c2cc3c(cc2C)NC(=O)CO3)C1 (stereo unspecified) was read as G9a inh -1%[59 µM], JMJD2A Tudor -20%, HP1b binding inh 21% and BAZ2B inh -22%.
For COc1ccc(C2C=C(c3ccccc3)Nc3nc(NC(=O)/C=C/c4ccc(Cl)cc4)nn32)cc1 (stereo unspecified) the results were G9a inh inconclusive, JMJD2A Tudor 6%, HP1b binding inh 35% and BAZ2B inh -2%.
`COc1ccccc1NS(=O)(=O)c1cc(NC(=O)c2sccc2C)ccc1N1CCOCC1` gave G9a inh 4%[12.7 µM], JMJD2A Tudor -14%, PLK1 PBD block -15%, Sfp PPTase inh 2%, HP1b binding inh 15% and BAZ2B inh -5%.
COc1cccc(/C(O)=C2/C(=O)C(=O)N(Cc3ccco3)C2c2ccncc2)c1 (stereo unspecified) was read as G9a inh 28µM*, JMJD2A Tudor inconclusive, PLK1 PBD block -18%, Sfp PPTase inh -24%, HP1b binding inh 33% and BAZ2B inh inconclusive.
`CCCOc1ccc(C(=O)Nc2ccc(S(=O)(=O)Nc3cc(C)nc(C)n3)cc2)cc1` gave G9a inh -25%, JMJD2A Tudor -15%, PLK1 PBD block -2%, Sfp PPTase inh 21%, HP1b binding inh 42% and BAZ2B inh -17%.
For COc1ccccc1NS(=O)(=O)c1cc(NC(=O)/C=C/c2cccs2)ccc1N1CCOCC1 the results were G9a inh -17%[59 µM], JMJD2A Tudor -26%, PLK1 PBD block -13%, Sfp PPTase inh -5%, HP1b binding inh 15% and BAZ2B inh -10%.
O=C(O)c1cccc(NC2=C(N3CCOCC3)C(=O)c3ccccc3C2=O)c1 was read as G9a inh 2.8µM*, JMJD2A Tudor -23%, PLK1 PBD block -18%, Sfp PPTase inh -8%, HP1b binding inh -4% and BAZ2B inh inconclusive.
